Test results from PubChem BioAssay (NCI).
The panel holds about 83,000 compounds, 20% with a hit somewhere; the sample as a whole holds those more often.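 Values shown are percent growth following 48 h exposure of cells in 96-well plates to a single concentration of compound; below 10 was considered active.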 A number with no mark means an inactive call. Active and inactive are the calls of the source.

Assays:
Test in all cases: NCI-60 one-dose screen, 48 h (100 = growth as untreated, 0 = no growth, -100 = all killed)
Details in all cases: 10 µM unless noted
NCI-H23 lung = test system: NCI-H23 lung
NCI-H226 lung = test system: NCI-H226 lung
NCI-H322M lung = test system: NCI-H322M lung
HOP-62 NSCLC = test system: HOP-62 NSCLC
NCI-H460 lung = test system: NCI-H460 lung
HOP-92 NSCLC = test system: HOP-92 NSCLC
NCI-H522 lung = test system: NCI-H522 lung
A549/ATCC NSCLC = test system: A549/ATCC NSCLC
786-0 renal = test system: 786-0 renal
DU-145 prostate = test system: DU-145 prostate
K-562 leukemia = test system: K-562 leukemia
MALME-3M melanoma = test system: MALME-3M melanoma
MDA-MB-231 breast = test system: MDA-MB-231 breast
RXF 393 renal = test system: RXF 393 renal
SF-268 CNS = test system: SF-268 CNS
SF-295 CNS = test system: SF-295 CNS
SF-539 CNS = test system: SF-539 CNS
UACC-257 melanoma = test system: UACC-257 melanoma
M14 melanoma = test system: M14 melanoma

Compound	growth (NCI-H23 lung)	growth (NCI-H226 lung)	growth (NCI-H322M lung)	growth (HOP-62 NSCLC)	growth (NCI-H460 lung)	growth (HOP-92 NSCLC)	growth (NCI-H522 lung)	growth (A549/ATCC NSCLC)	growth (786-0 renal)	growth (DU-145 prostate)	growth (K-562 leukemia)	growth (MALME-3M melanoma)	growth (MDA-MB-231 breast)	growth (RXF 393 renal)	growth (SF-268 CNS)	growth (SF-295 CNS)	growth (SF-539 CNS)	growth (UACC-257 melanoma)	growth (M14 melanoma)
COc1cc2c(cc1OC)-c1ccc3cc4c(cc3c1N(CCCN1CCCCC1)C2)OCO4	70.4%	75.8%	63.6%	56%	29.1%	23.2%	41.6%	49.5%	40.1%	51.1%	16.9%	76.7%	34.4%	43.8%	44.8%	56.9%	61.7%	64.3%	54%
COc1ccccc1NC(=O)Nc1ccc(-c2nc3ccccc3o2)cc1	99.4%	99%	88.7%	95.8%	101%	111%	112%	82.2%	89.2%	101%	83.4%	95.3%	98.5%	108%	104%	96.8%	96.7%	101%	102%
CC(=O)OCCc1ccccc1	86.9%	108%	103%	78.1%	110%	85.7%	84.7%	107%	91.8%	134%	79.2%	87.8%	110%	107%	128%	101%	103%	100%	78.6%
CC[C@@H](C[C@H](CCO)c1ccccc1)c1cc2ccccc2o1	92.7%	88%	92.9%	84.4%	100%	96.8%	77.5%	84.3%	91%	97.9%	77.7%	103%	98%	96.9%	91.2%	99.5%	104%	96.9%	91.9%
C#CC[C@H](N)C(=O)O	103% [20 µM]	106% [20 µM]	97.8% [20 µM]	94.4% [20 µM]	104% [20 µM]	87.3% [20 µM]	89.2% [20 µM]	99% [20 µM]	98.1% [20 µM]	104% [20 µM]	96.8% [20 µM]	97% [20 µM]	99.1% [20 µM]	114% [20 µM]	99.8% [20 µM]	102% [20 µM]	96% [20 µM]	101% [20 µM]	100% [20 µM]
c1ccc2c(c1)nc(-n1ccnc1)c1nc3ccccc3n12	65.8%	65.7%	71.9%	47.9%	40.7%	80.9%	26.9%	54.3%	73.1%	76.9%	88.1%	92.9%	72.3%	64.9%	37.9%	83.7%	66%	82.3%	93.1%
C[C@@H](C[C@H](CCOCc1cccnc1)c1ccccc1)c1cc2ccccc2o1	90.7%	80.2%	90.5%	81.8%	98.4%	84.9%	78.2%	90.2%	93.8%	98.7%	81.5%	95.5%	98.1%	92.8%	89.3%	97.6%	98.8%	94%	92.8%
O=C(/C=C/C12c3ccccc3C(c3ccccc31)C1C(=O)N(c3ccc(Cl)cc3)C(=O)C12)c1ccccn1 (configuration not stated)	-22.6% (active)	-49.3% (active)	11.3%	5.06% (active)	-32.3% (active)	-53.7% (active)	-6.34% (active)	5.63% (active)	-60.7% (active)	-86.5% (active)	4.62% (active)	-52% (active)	-16% (active)	-88.6% (active)	8.62% (active)	-9.27% (active)	-52.7% (active)	2.58% (active)	-1.41% (active)
